Experimental data from PubChem BioAssay AID493084 (National Center for Advancing Translational Sciences (NCATS), 2011).
The whole screen tested about 360,000 compounds, of which about 650 (0.18%) were called active. No stated cut-off is given here; in the data, active means activation above about 30%; inactive means the rest. The full list was thinned out, with actives kept by preference.
Further: 0% is about no effect.

What follows are molecules tested against Thyrotropin-releasing hormone receptor (Homo sapiens) (UniProt P34981) (assay: qHTS for Small Molecule Agonists and Allosteric Enhancers of Human TRH Receptor: Primary Screen for Agonists.). Details: TRHR cells, calcium flux fluo-8, FDSS agonist mode; at 2 µM; stronger effect = higher value.
Chain of Thyrotropin-releasing hormone receptor (Homo sapiens) (P34981 whole entry, looked up): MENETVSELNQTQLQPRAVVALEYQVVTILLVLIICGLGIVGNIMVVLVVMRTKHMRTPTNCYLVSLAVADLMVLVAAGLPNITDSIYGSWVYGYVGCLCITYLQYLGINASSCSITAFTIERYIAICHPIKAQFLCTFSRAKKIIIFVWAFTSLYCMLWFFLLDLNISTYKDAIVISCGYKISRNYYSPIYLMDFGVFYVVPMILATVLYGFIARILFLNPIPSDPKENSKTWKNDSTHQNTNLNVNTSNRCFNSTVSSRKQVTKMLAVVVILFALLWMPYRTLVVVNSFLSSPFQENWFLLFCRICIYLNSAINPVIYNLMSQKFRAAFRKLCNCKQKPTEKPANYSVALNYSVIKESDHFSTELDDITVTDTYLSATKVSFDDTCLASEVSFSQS
Source text: NIH Chemical Genomics Center [NCGC] NIH Molecular Libraries Probe Centers Network [MLPCN] MLPCN Grant: MH089816-01 Assay Submitter (PI): Marvin Gershengorn This project aims to identify small drug-like molecules that activate (agonists) the thyrotropin releasing hormone (TRH) receptor (TRHR) or enhance its TRH-stimulated activity (allosteric enhancers). TRHR, a drug-accessible cell surface receptor expressed in specific brain regions, and its ligand TRH have been implicated in several central nervous system disorders, including depression and anxiety. Small molecule TRHR agonists or allosteric enhancers that are metabolically stable and able to cross the blood-brain barrier might serve as probes to elucidate the roles of brain TRH receptors in animal models, and might be valuable as lead compounds for the development of drugs to treat patients with central nervous system disorders. Upon TRHR-Gq activation in TRHR cells, intracellular calcium is released from stores in the endoplasmic reticulum. […] This primary screen measures compound-induced activation of calcium release.
For the HTS assay freshly prepared cells are plated at a density of 2000/well in 3 ul of complete DMEM medium containing 10% serum in 1536-well plates and cultured over night at 37 C in a humidified incubator with 5% CO2. The next day, 2 ul of a no wash calcium dye (ABD Bioquest) was added to the cells and plates were incubated at room temperature for 1 hour. For the assay, assay plates were loaded into the FDSS kinetic plate reader. A 10 cycle (1 second/cycle) baseline measurement is taken and then the FDSS online 1536 pintool delivers 23 nl of compound library (as well as TRH controls) to the plate. The plate is measured for kinetically at 1 cycle/sec for 180 seconds and is considered to be the agonist portion of the assay (eg, compounds which activate a positive calcium response during this portion are flagged as potential agonists). Following the 180 second read, 1 ul of either an EC20 (positive modulation assay) is delivered by an onboard pipette head. Measurements are taken kinetically for an additional 180 seconds. TRHR FDSS Screening Protocol 1. Reagent, 3 uL 2000 cells/well 1536 TC treated Black plate in media containing 10% FCS 2. Time, 18 hours, 33.5C 5% CO2 (cells grown at 37C) 3. Reagent, 2 uL ABD fluo-8 Ca dye 4. Time, 30 min-1.5hrs hours, Room temp (6 plates/batch) 5. Detector, EX 480/EM 530C, FDSS 10 cycles baseline (1sec/cycle) 6. Compound, 23 nL of stock solution from library 7. Detector, EX 480/EM 530C, FDSS […] (1sec/cycle) Agonist mode 8. Compound, 1 ul EC20 of TRH made up in HEPES HBSS, 10 nM final 9. Detector, EX 480/EM 530C, FDSS 100 cycles (1sec/cycle) Potentiator mode
For `NC(=O)c1ccc(NC(=O)COC(=O)C(Cc2ccccc2)NC(=O)c2ccccc2)cc1` (centres undefined), the activation was -0.12% (inactive).
In the case of `Cc1ccccc1C(=O)NCc1nc(-c2ccc(Cl)cc2)no1`, the activation was -0.152% (inactive).
With `Cc1cccc(NC(=O)N2CCC(CN3CCc4ccccc4C3)CC2)c1C` the activation was -0.238% (inactive).
For `CC(NC(=O)CCc1cn(Cc2ccccc2Cl)c2ccccc12)c1ccccc1` (centres undefined), the activation was 0.58% (inactive).
For `CCc1ccc(-n2nnc(-c3nc(-c4ccccc4)no3)c2C)cc1`, the activation was 0.119% (inactive).
`N#Cc1nc(/C=C/c2ccc(F)cc2)oc1NC1CCCCC1` was tested, and the activation was 0.903% (inactive).
For `COc1cc(/C=C(\C#N)c2nc3ccccc3[nH]2)ccc1O`, the activation was 33.3% (active).
`CCOC(=O)c1[nH]c2ccc(C)cc2c1N=C(C)N(C)C` was tested, and the activation was 32.1% (active).
For `CCOc1cccc2c1N[C@@H](c1ccc(C(=O)O)cc1)[C@H]1CC=C[C@@H]21`, the activation was 0.0412% (inactive).
For `CCOC(=O)c1nnn(CC(=O)NC(=O)Nc2ccccc2F)c1C(=O)OCC`, the activation was 1.07% (inactive).
For `COc1cc(Cl)c(NC(=O)CC(C)S(=O)(=O)c2cc3c(cc2C)NC(=O)CO3)c(OC)c1` (centres undefined), the activation was -0.196% (inactive).
For `CCC(=O)Nc1ccc(C)cc1-c1nc2ccccc2n(Cc2ccccc2)c1=O`, the activation was 0.131% (inactive).
`Cc1cccc(CC(=O)N2CC(=O)Nc3ccc(F)cc3C2c2ccccc2)c1` (centres undefined) was tested, and the activation was -0.138% (inactive).
In the case of `CCOc1cc(/C=C(\C#N)C(=O)Nc2ccccc2C)ccc1OCc1cc(=O)n2nc(CC)sc2n1`, the activation was -1.33% (inactive).
`COc1ccc(CNC(=O)CCc2c(C)nn(-c3ccc(N4CCCC4)nn3)c2C)cc1` was tested, and the activation was 0.0444% (inactive).
For `COc1cccc(-c2nnc3n(CCc4ccccc4)c(=O)c4ccccc4n23)c1O`, the activation was 0.407% (inactive).
In the case of `O=C1NC(=O)C2C1C(c1ccc([N+](=O)[O-])cc1)=NN2Cc1ccccc1` (centres undefined), the activation was 34% (active).
In the case of `Cc1ccc(C(=O)NC2CCN(C#N)CC2)cc1`, the activation was 0.438% (inactive).
For `CCc1ccccc1NC(=O)/C(=C/c1ccccc1)c1ccccc1`, the activation was 56.2% (active).
With `CCOC(=O)c1ccc(-c2ccc(/C=C(\C#N)C(=O)Nc3ccc(C)cc3)o2)cc1` the activation was 1.6% (inactive).
With `Cc1ccc(C2C3=C(Nc4[nH]n(-c5ccccc5)c(=O)c42)c2ccccc2C3=O)cc1` (centres undefined) the activation was -0.291% (inactive).
In the case of `CN(Cc1ccccc1)C(=O)c1cn(C)c2ccc(S(=O)(=O)N3CCCCC3)cc2c1=O`, the activation was 0.115% (inactive).
For `O=C(CCS(=O)(=O)c1cc(Br)cc2c1N(C(=O)C1CC1)CC2)Nc1ccc(C(F)(F)F)cc1`, the activation was -0.155% (inactive).
With `CN1CCOc2cc(S(=O)(=O)N3CCN(S(=O)(=O)c4c(F)cccc4F)CC3)cnc21` the activation was -0.448% (inactive).
With `Cc1cccc2c(=O)cc(CSc3ccccc3NC(=O)C(C)C)[nH]c12` the activation was 0.235% (inactive).
With `CSc1ccc(NC(=O)Cn2nnnc2-c2ccccc2F)cc1` the activation was 0.477% (inactive).
In the case of `O=C(Nc1ccc(O)c(-c2nc3ccccc3o2)c1)c1ccc(-c2cccc(Cl)c2)o1`, the activation was 0.235% (inactive).
`COC(=O)C1=C(C)NC2=C(C(=O)c3ccccc32)C1c1ccc(-c2ccc(C(=O)O)cc2)o1` (centres undefined) was tested, and the activation was 46.3% (active).
With `CCOC(=O)c1c(C)oc2nc(C)nc(N3CCN(c4ccc(OC)cc4)CC3)c12` the activation was -1% (inactive).
In the case of `CCCNC(=O)c1ccc2c(c1)ncn2-c1ccc(C)cc1C`, the activation was -0.34% (inactive).
In the case of `Nc1ccc2nc3c(=O)[nH]c(=S)[nH]c3nc2c1`, the activation was 35.9% (active).
With `O=C(O)c1ccc(CSc2nc3cccnc3n2Cc2cccc(F)c2)cc1` the activation was -0.0878% (inactive).
`CCOc1ccc2nc(N3CCC(C(=O)Nc4cc(C)ccc4C)CC3)sc2c1` was tested, and the activation was -0.106% (inactive).
In the case of `Cc1nn(C(C)C(=O)NCCc2ccccc2)c(=O)c2c1sc1ccccc12` (centres undefined), the activation was -0.291% (inactive).
For `COc1ccccc1OCC(=O)Nc1nnc2n1CCS2`, the activation was 0.414% (inactive).
For `O=C(NCCc1ccccc1)C(=O)NCC(c1ccco1)S(=O)(=O)c1ccccc1` (centres undefined), the activation was -0.0493% (inactive).
For `O=C(NCCCO)C(=O)Nc1c2c(nn1-c1ccc(F)cc1)CSC2`, the activation was -1.01% (inactive).
`CCNS(=O)(=O)c1ccc(NC(=O)CSc2nc(-c3ccco3)cc(C(F)(F)F)n2)cc1` was tested, and the activation was -0.0767% (inactive).
For `CC(=O)c1ccc(NC(=O)CSc2nc(-c3ccccc3F)nc3c2c(=O)n(C)c(=O)n3C)cc1`, the activation was 0.407% (inactive).
For `CCCCOc1ccc(CNC(=O)c2ccc3c(c2)N(C)C(=O)C2CCCCN32)cc1` (centres undefined), the activation was -0.251% (inactive).
For `N#CN1CCC(NC(=O)c2ccc(F)cc2)CC1`, the activation was 1.13% (inactive).
`Cc1ccc(CNC(=O)c2ccccc2CCc2ccccc2)cc1` was tested, and the activation was 0.513% (inactive).
`CCOC(=O)c1c(S(=O)(=O)N2CCC(C(=O)NCc3ccccc3OC)CC2)c(C)n(C)c1C` was tested, and the activation was -0.102% (inactive).
For `N#C/C(=C\c1ccccc1F)c1nc2ccccc2c(=O)[nH]1`, the activation was 3.32% (inactive).
In the case of `COc1cccc(C(=O)NC2CCN(C#N)CC2)c1`, the activation was 0.979% (inactive).
For `C/C(=N\NC(N)=S)c1ccncc1`, the activation was 0.334% (inactive).
`Cc1cccc(C(=O)NCc2nnc(SC(C)C(=O)Nc3nnc(C)s3)n2C)c1` (centres undefined) was tested, and the activation was -0.0214% (inactive).
For `O=C(Nc1ccc(OC(F)(F)F)cc1)c1cc2c(=O)n3ccccc3nc2s1`, the activation was 0.583% (inactive).
With `CCOC(=O)c1cccc(NC(=O)c2cc(CN3CCCC3)on2)c1` the activation was 0.429% (inactive).
In the case of `O=S(=O)(c1ccc(Br)cc1)c1nnn2c1nc(NC1CCCCCC1)c1sccc12`, the activation was -0.704% (inactive).
`COc1cc2ccccc2cc1C(=O)Nc1cccc(-c2nc3ccccc3o2)c1` was tested, and the activation was 0.963% (inactive).
With `COc1ccc(-n2c(SCC(=O)Nc3ccc(Cl)c(C)c3)nc3n[nH]c(C)c3c2=N)cc1` the activation was 0.481% (inactive).
For `CCOC(=O)c1c(C)oc2ccc(N(C(=O)c3ccncc3)S(=O)(=O)c3ccc(CC)cc3)cc12`, the activation was 0.327% (inactive).
`CCc1nnc(NC(=O)[C@@H](NC(=O)c2cccc(C)c2)C(C)C)s1` was tested, and the activation was 47.4% (active).
In the case of `COc1cccc(C(=O)Nc2ccc(-c3cc(C(F)(F)F)nn3-c3ccccc3)cc2)c1`, the activation was 1.81% (inactive).
`COc1ccc(CNC(=O)Cc2coc3ccc(C(C)C)cc23)cc1` was tested, and the activation was -0.0096% (inactive).
`Cc1cc(C)cc(NC(=O)CSc2nc3nccnc3c(=O)n2CCc2c[nH]c3ccccc23)c1` was tested, and the activation was 0.728% (inactive).
For `Oc1c(C(c2ccc(F)cc2)N2CCN(Cc3ccccc3)CC2)sc2nc(-c3ccco3)nn12` (centres undefined), the activation was -0.524% (inactive).
In the case of `COc1ccc(CCNC(=O)Cn2c(=O)n(-c3ccccc3)c(=O)c3c(C)c(C)sc32)cc1OC`, the activation was -1.42% (inactive).
`COc1cccc(C(=O)c2sc3nc(-c4ccccc4)cc(C(F)(F)F)c3c2N)c1` was tested, and the activation was 106% (active).
With `Cn1c(=O)[nH]c(=O)c2c1[nH]c(=S)n2Cc1ccccc1` the activation was 0.0169% (inactive).
In the case of `Cc1ccc(C)n1-c1nnc(N2CCC(C(=O)NCc3ccc(F)cc3)CC2)s1`, the activation was -0.123% (inactive).
In the case of `O=C(NCCCCc1ccccc1)C1CC(c2ccc([N+](=O)[O-])cc2)=NO1` (centres undefined), the activation was -1.16% (inactive).
With `COc1cccc(NC(=O)Nc2ccc3c(c2)N(C)C(=O)c2ccccc2S3)c1` the activation was -0.213% (inactive).
With `Cc1ccc(CNC(=O)CCNS(=O)(=O)c2ccc3c(c2)oc(=O)n3C)cc1` the activation was -0.309% (inactive).
With `COc1ccc(N2CCN(C3=NS(=O)(=O)C(c4cccc(Br)c4)=C3C)CC2)cc1` the activation was -0.301% (inactive).
For `Cn1c(=O)c2c(nc(SCC(=O)Nc3ccc(F)cc3)n2Cc2ccccc2)n(C)c1=O`, the activation was -1.27% (inactive).
In the case of `Cc1c(NC(=O)C(C)(C)C)cccc1-c1nc2ccccc2s1`, the activation was 1.53% (inactive).
With `CCN1/C(=C\c2ccc3ccccc3[n+]2CC)Sc2cc(C)ccc21` the activation was 34.6% (active).
`O=S(=O)(c1ccc2c(c1)OCCO2)N1CCN(S(=O)(=O)c2cc(F)ccc2F)CC1` was tested, and the activation was -0.372% (inactive).
For `CCN(CC)c1ccc2cc(C(N)=O)/c(=N\NC(=O)c3ccncc3)oc2c1`, the activation was 81.7% (active).
For `CC(=O)Nc1ccc(NC(=O)[C@@H](NC(=O)c2cccc(C)c2)C(C)C)cc1`, the activation was 0.205% (inactive).
In the case of `COc1ccc(-c2onc(C)c2C)cc1S(=O)(=O)NCC1CCN(Cc2cccc(F)c2)CC1`, the activation was -0.0549% (inactive).
For `CCc1ccccc1NC(=O)c1sc2nc3c(cc2c1N)CN(Cc1ccccc1)CC3`, the activation was 0.215% (inactive).
In the case of `CCOC(=O)C1CCCN(S(=O)(=O)c2cc(-c3cc(C)no3)ccc2OC)C1` (centres undefined), the activation was -0.0318% (inactive).
With `Cc1ccc(C)c(N2CCN(C(=O)Cc3c(C(=O)O)c(C)cn3C)CC2)c1` the activation was -0.0012% (inactive).
`Cc1ccc(Cn2ncc3c4sc(C)cc4n(C)c3c2=O)c(C)c1` was tested, and the activation was 0.195% (inactive).
In the case of `COc1cccc(N2CCN(S(=O)(=O)c3ccc4c(c3)CCCN4C(C)=O)CC2)c1`, the activation was -0.749% (inactive).
With `Cc1ccc(CNC(=O)c2cccc3c2C(=O)c2ccc(N4CCC(C)CC4)cc2S3(=O)=O)cc1` the activation was 86.3% (active).
For `Cc1ccc(Cl)cc1N1CCN(C(=O)c2cn(C)c3ccc(S(=O)(=O)N(C)C4CCCCC4)cc3c2=O)CC1`, the activation was -1.19% (inactive).
For `COc1cccc(CNC(=O)Cc2csc3nc(-c4ccccc4)cn23)c1`, the activation was -0.21% (inactive).
With `COc1ccc(CNC(=O)Cn2nnc(-c3ccccc3F)n2)cc1` the activation was -0.359% (inactive).
With `COc1ccccc1N1CCN(S(=O)(=O)CCNC(=O)COc2ccc(F)cc2)CC1` the activation was -0.566% (inactive).
For `O=C(Cc1ccc(Cl)cc1)NCC(c1cccs1)S(=O)(=O)c1ccc(Cl)cc1` (centres undefined), the activation was -0.0259% (inactive).
